The record followed here is PubChem BioAssay (NCATS).

Results filed as inconclusive are left out. Active and inactive are the calls of the source. Calls come from the whole dose curve; as a rule, active = well fitted inhibition curve with a large enough effect; inconclusive = small, poorly fitted or top-dose-only effect; inactive = flat fitted curve, though single readings scatter.

Test in all cases: qHTS profiling for inhibitors of Plasmodium falciparum proliferation (AID 504749); note: nearly all actives have a fitted effect of over 60% in size
Holding throughout (details): P. falciparum in erythrocytes, SYBR Green DNA, 72 h; series mostly up to 28.7 µM

One experiment has as its system CP185. The gist of the method:
(§1)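 Infected RBCs, 0.3% parasitemia/2.5% Hct final; cpd 72 h, 37 C, 5% CO2; lysis buffer with saponin/triton/SYBR Green I, o/n RT dark; FI 485/535; norm. to artemisinin (0.29 uM) and DMSO.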

For another experiment, the system named is CP191. In outline: as §1
Another experiment relates to CP192. In outline: as §1
In a further experiment the test system is CP194. In outline: as §1
For the next experiment, the system named is CP201. The gist of the method:
as §1

A further experiment deals with CP203. The gist of the method: as §1
A further experiment has as its system CP211. In outline: as §1
Another experiment has as its system CP215. In outline:
as §1

For another experiment, the system named is CP217. In outline:
as §1

Another experiment deals with CP237. In outline:
as §1
Potency is the fitted concentration of half-maximal effect.

For the compound `CCC(=O)c1ccc(O)cc1`, the Potency result with CP185, in the experiment on CP191, in the experiment with CP192, in the experiment with CP194, in the experiment with CP201 and in the experiment on CP203 was “inactive” throughout. Besides, the Potency entry in the experiment with CP211, with CP215, with CP217 and in the experiment with CP237 was “inactive” throughout.

Regarding `Cc1cc2c(cc1S(N)(=O)=O)S(=O)(=O)CCC2`, the Potency entry in the experiment with CP185, in the experiment with CP191, in the experiment with CP192, with CP194, with CP201 and in the experiment on CP203 was “inactive” each time. In addition, the Potency entry in the experiment on CP211, in the experiment on CP215, in the experiment on CP217 and in the experiment with CP237 was “inactive” throughout.

In the case of `Nc1ccc(S(=O)(=O)Nc2ccccc2)cc1`, the Potency result in the experiment on CP185, in the experiment on CP191, in the experiment on CP192, with CP194, in the experiment on CP201 and in the experiment with CP203 was “inactive” each time. Also, the Potency result with CP211, in the experiment on CP215, with CP217 and with CP237 was “inactive” throughout.

On to `Cc1cc(C(C#N)c2ccc(Cl)cc2)c(Cl)cc1NC(=O)c1cc(I)cc(I)c1O` (stereo not drawn), for which the Potency entry in the experiment with CP185, in the experiment on CP191, with CP192, in the experiment on CP194, in the experiment with CP201 and with CP203 was “inactive” throughout. Moreover, the Potency result in the experiment with CP211, with CP215, in the experiment with CP217 and with CP237 was “inactive” throughout.

Take `CN1CCC[C@@H]1Cc1c[nH]c2ccc(CCS(=O)(=O)c3ccccc3)cc12`: the Potency result in the experiment on CP185 and in the experiment with CP192 was “inactive” in each case. Moreover, in the experiment with CP191, the Potency is 5010 nM (active).

Take `CCN(CC)CCSC(=O)C(c1ccccc1)c1ccccc1`: the Potency result in the experiment on CP185, in the experiment on CP191, with CP192, with CP194, with CP201 and in the experiment with CP203 was “inactive” in each case. The Potency entry in the experiment on CP211, in the experiment on CP215, in the experiment on CP217 and in the experiment with CP237 was “inactive” each time.

As to `Nc1ccc(S(=O)(=O)Nc2nccs2)cc1`, the Potency result in the experiment on CP185, with CP191, in the experiment with CP192, in the experiment with CP194, in the experiment on CP201 and in the experiment with CP203 was “inactive” in each case. Besides, the Potency result in the experiment with CP211, in the experiment on CP215, in the experiment on CP217 and in the experiment with CP237 was “inactive” throughout.

On to `NCC(=O)CCC(=O)O`, for which the Potency entry in the experiment with CP185, with CP191, in the experiment with CP192, in the experiment with CP194, in the experiment with CP201 and in the experiment on CP203 was “inactive” in each case. The Potency entry in the experiment with CP211, in the experiment with CP215, in the experiment on CP217 and with CP237 was “inactive” in each case.

For the compound `CC(O)COc1ccccc1` (stereo not drawn), the Potency entry in the experiment with CP185, in the experiment on CP191, in the experiment on CP192, in the experiment with CP194, with CP201 and in the experiment with CP203 was “inactive” in each case. Further, the Potency entry with CP211, in the experiment with CP215, in the experiment on CP217 and with CP237 was “inactive” throughout.

Consider `CCCCCCCCCCCCCCCC(=O)NCCO`, for which the Potency entry with CP185, with CP191, in the experiment on CP192, with CP194, in the experiment with CP201 and in the experiment with CP203 was “inactive” each time. Also, the Potency result in the experiment on CP211, in the experiment with CP215, with CP217 and with CP237 was “inactive” throughout.

As for `C[C@](N)(Cc1ccc(O)cc1)C(=O)O`, the Potency result in the experiment with CP185, in the experiment with CP191, in the experiment with CP192, in the experiment with CP194, in the experiment on CP201 and in the experiment with CP203 was “inactive” throughout. Also, the Potency entry in the experiment with CP211, in the experiment on CP215, in the experiment on CP217 and with CP237 was “inactive” each time.

Regarding `CCCCN(CCCC)CC(O)c1cc(Cl)cc2c1-c1ccc(Cl)cc1/C2=C/c1ccc(Cl)cc1` (stereo not drawn), the Potency was 31.6 nM (active) in the experiment with CP185; 28.2 nM (active) with CP191; 47.8 nM (active) in the experiment with CP192; 47.8 nM (active) in the experiment with CP194; 151 nM (active) with CP201; 19 nM (active) in the experiment on CP203. Besides, the Potency with CP211 was 53.6 nM (active); in the experiment with CP215, 42.6 nM (active); in the experiment with CP217, 35.5 nM (active); in the experiment on CP237, 11.2 nM (active).

With `NS(=O)(=O)c1cc2c(cc1Cl)NC(CSCc1ccccc1)=NS2(=O)=O`, the Potency entry in the experiment with CP185, in the experiment on CP191, in the experiment with CP192, in the experiment on CP194, in the experiment with CP201 and in the experiment on CP203 was “inactive” in each case. For the same compound, the Potency entry in the experiment with CP211, in the experiment with CP215, in the experiment with CP217 and in the experiment with CP237 was “inactive” in each case.

For the compound `O=C(Oc1ccccc1C(=O)O)c1ccccc1O`, the Potency result with CP185, in the experiment on CP191, with CP192, in the experiment with CP194, in the experiment with CP201 and with CP203 was “inactive” each time. In addition, the Potency result in the experiment with CP211, in the experiment with CP215, with CP217 and in the experiment on CP237 was “inactive” in each case.

In the case of `CCOC(=O)[C@H](CCc1ccccc1)N[C@@H](C)C(=O)N1C(=O)N(C)C[C@H]1C(=O)O`, the Potency result in the experiment with CP185, in the experiment on CP191, in the experiment with CP192, with CP194, in the experiment with CP201 and with CP203 was “inactive” in each case. Further, the Potency result in the experiment on CP211, with CP215, with CP217 and in the experiment with CP237 was “inactive” in each case.

In the case of `CCN(CC)CCNC(=O)c1cc(Cl)c(N)cc1OC`, the Potency result in the experiment on CP185, in the experiment with CP191, in the experiment with CP192, with CP194, in the experiment with CP201 and in the experiment on CP203 was “inactive” in each case. For the same compound, the Potency entry with CP211, in the experiment on CP215, in the experiment with CP217 and in the experiment with CP237 was “inactive” in each case.

With `O=C(O)CC(O)C(=O)O` (stereo not drawn), the Potency result in the experiment on CP185, in the experiment on CP191, in the experiment with CP192, with CP194, in the experiment with CP201 and with CP203 was “inactive” throughout. Moreover, the Potency result in the experiment with CP211, in the experiment on CP215, with CP217 and with CP237 was “inactive” in each case.

For the compound `O=c1cc(CO)occ1O`, the Potency entry in the experiment with CP185, in the experiment on CP191, in the experiment on CP192, in the experiment with CP194, with CP201 and with CP203 was “inactive” each time. In addition, the Potency entry in the experiment with CP211, with CP215, in the experiment on CP217 and with CP237 was “inactive” in each case.

For the compound `Cc1ncc(COP(=O)(O)O)c(C=O)c1O`, the Potency result with CP185, in the experiment on CP191, with CP192, with CP194, in the experiment with CP201 and with CP203 was “inactive” each time. Besides, the Potency entry in the experiment with CP211, in the experiment with CP215, in the experiment on CP217 and with CP237 was “inactive” in each case.

As for `Cc1cc(CC(=O)O)n(C)c1C(=O)c1ccc(Cl)cc1`, the Potency result in the experiment on CP185, in the experiment on CP191, in the experiment on CP192, with CP194, in the experiment on CP201 and with CP203 was “inactive” each time. Moreover, the Potency entry in the experiment with CP211, in the experiment with CP215, in the experiment on CP217 and in the experiment on CP237 was “inactive” throughout.

Turning to `NCCNCCNCCNCCN`, the Potency result in the experiment on CP185, with CP191, in the experiment with CP192, in the experiment with CP194, with CP201 and in the experiment on CP203 was “inactive” in each case. Further, the Potency result in the experiment on CP211, in the experiment on CP215, in the experiment with CP217 and in the experiment with CP237 was “inactive” throughout.

`NC(=O)NNc1ccccc1`: the Potency result in the experiment with CP185, in the experiment with CP191, with CP192, in the experiment with CP194, in the experiment on CP201 and in the experiment with CP203 was “inactive” in each case. Besides, the Potency result with CP211, with CP215, in the experiment with CP217 and with CP237 was “inactive” throughout.

For `Cc1cccc(Nc2cc(Cl)nc(SCC(=O)O)n2)c1C`, the Potency entry with CP185, in the experiment with CP191, in the experiment with CP192, in the experiment with CP194, with CP201 and in the experiment on CP203 was “inactive” each time. Also, the Potency result in the experiment with CP211, with CP215, in the experiment with CP217 and with CP237 was “inactive” throughout.

As to `CC1(C)CO[C@@H](CC(=O)O)CN1`, the Potency entry with CP185, with CP191, in the experiment on CP192, with CP194, with CP201 and in the experiment with CP203 was “inactive” throughout. Besides, the Potency result in the experiment with CP211, in the experiment on CP215, in the experiment with CP217 and in the experiment on CP237 was “inactive” each time.
